Nine compounds from PubChem BioAssay (NCI) can be followed below.

Test systems include OVCAR-5 ovarian; OVCAR-4 ovarian; SK-OV-3 ovarian; IGROV1 ovarian; OVCAR-3 ovarian; HS 578T breast; NCI/ADR-RES ovarian; T-47D breast; BT-549 breast; MDA-MB-435 melanoma; SW-620 colon; MCF7 breast; HCT-116 colon; HCC-2998 colon; KM12 colon; OVCAR-8 ovarian.
Holding throughout (experiment): NCI-60 one-dose screen, 48 h (100 = growth as untreated, 0 = no growth, -100 = all killed)
Holding throughout (conditions): 10 µM unless noted

The panel holds about 83,000 compounds, 20% with a hit somewhere; the sample as a whole holds those more often.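 Negative percent growth values reflect cell death: -40 means 40% of the cells present at the start died, and -100 means all died.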 Unmarked numbers belong to inactive results. Active and inactive are the calls of the source. Rule for the calls: active = growth percent below 10; inactive = the rest.

Regarding `CC(=O)c1cc(C(=O)c2ccc3c(c2)Sc2ccccc2N3)c2c(C)cc(C)cn12`, the growth in the test on OVCAR-5 ovarian was 39.7%; in the test on OVCAR-4 ovarian, 39.8%; in the test with SK-OV-3 ovarian it was 21%; in the test on IGROV1 ovarian, 28.3%; in the test with OVCAR-3 ovarian, -26.1% (active); in the test on HS 578T breast it was 20.5%. Also, the growth is 12.9% with NCI/ADR-RES ovarian; 48.2% in the test on T-47D breast; 28.5% in the test with BT-549 breast; -22.1% (active) in the test with MDA-MB-435 melanoma; 20.8% in the test on SW-620 colon; 15.1% in the test on MCF7 breast. For the same compound, the growth with HCT-116 colon was 3.76% (active); in the test with HCC-2998 colon, 18%; in the test on KM12 colon, 11.1%.

Turning to `CC1=C(C(=O)Nc2ccccc2)C(c2ccc3c(c2)OCCO3)NC(=O)N1` (stereo unspecified), the growth is 102% in the test with OVCAR-8 ovarian; 102% with OVCAR-5 ovarian; 106% in the test on OVCAR-4 ovarian; 104% in the test on IGROV1 ovarian; 106% in the test with OVCAR-3 ovarian; 101% in the test on HS 578T breast. The growth is 101% with NCI/ADR-RES ovarian; 101% in the test with T-47D breast; 95.9% in the test with BT-549 breast; 102% with MDA-MB-435 melanoma; 105% in the test on SW-620 colon; 94.7% in the test on MCF7 breast. Besides, the growth is 97.6% with HCT-116 colon and 103% in the test with HCC-2998 colon.

`Cc1nn(-c2ccccc2)c2ncc3c(c12)C(=O)N(Cc1ccccc1)C3=O`: the growth with OVCAR-5 ovarian is 63.6%; in the test with OVCAR-4 ovarian it was -57.8% (active); in the test on SK-OV-3 ovarian, 14.7%; in the test with IGROV1 ovarian, 14.7%; in the test with OVCAR-3 ovarian it was 19.2%; in the test on HS 578T breast, 22.7%. For the same compound, the growth in the test with NCI/ADR-RES ovarian was 42.1%; in the test on T-47D breast, 43.4%; in the test with BT-549 breast it was 76.4%; in the test on MDA-MB-435 melanoma, 90.7%; in the test with SW-620 colon, 61%; in the test on MCF7 breast, 58.8%. For the same compound, the growth in the test with HCT-116 colon was 10.5%; with HCC-2998 colon, 63%; with KM12 colon it was 85.8%.

Take `Cc1c(C(N)=O)sc2c1c(=O)n(Cc1ccccc1)c1nnc(S(=O)(=O)CC(=O)Nc3ccc(Cl)cc3)n21`: the growth with OVCAR-5 ovarian was 82.7%; in the test on SK-OV-3 ovarian it was 18.7%; in the test on IGROV1 ovarian it was 40%; in the test with OVCAR-3 ovarian, 5.69% (active); in the test on HS 578T breast, 17.8%; with NCI/ADR-RES ovarian, 108%. Besides, the growth in the test with T-47D breast was 21.8%; in the test on BT-549 breast, 75.7%; in the test on MDA-MB-435 melanoma, 46.2%; in the test on SW-620 colon, 39.6%; with MCF7 breast, 73.5%; with HCT-116 colon, 15%. In addition, the values for the growth in the test on HCC-2998 colon and in the test on KM12 colon were 26% and 55%, respectively.

Take `c1ccc(Nc2nnc(-c3cc(-c4cccnc4)n(-c4ccccc4)n3)s2)cc1`: the growth was 59.9% in the test with OVCAR-8 ovarian; 105% in the test on OVCAR-5 ovarian; 109% with SK-OV-3 ovarian; 108% in the test on IGROV1 ovarian; 106% in the test with OVCAR-3 ovarian; 119% with HS 578T breast. Moreover, the growth with NCI/ADR-RES ovarian was 62.4%; with T-47D breast, 51.3%; in the test with BT-549 breast, 85.8%; with MDA-MB-435 melanoma it was 80.7%; in the test on SW-620 colon, 97.1%; in the test with MCF7 breast, 95.7%. For the same compound, the results for the growth with HCT-116 colon and in the test on HCC-2998 colon were 76.8% and 72.5%, respectively.

Consider `CCSc1nnc2n(Cc3ccccc3)c(=O)c3c(C)c(C(N)=O)sc3n12`, for which the growth was 94.3% with OVCAR-5 ovarian; 99.5% in the test with OVCAR-4 ovarian; 88.5% in the test on SK-OV-3 ovarian; 101% with IGROV1 ovarian; 119% in the test on OVCAR-3 ovarian; 101% with HS 578T breast. Also, the growth with NCI/ADR-RES ovarian was 97.1%; with T-47D breast it was 99.8%; with BT-549 breast, 88.9%; with MDA-MB-435 melanoma it was 105%; in the test on SW-620 colon, 109%; in the test with MCF7 breast it was 96.8%. Besides, the growth is 100% in the test with HCT-116 colon, 101% in the test on HCC-2998 colon and 105% in the test with KM12 colon.

On to `Cc1nn(-c2ccccc2)c2nc(Cl)c(/C=C/C(=O)c3ccccc3)c(-c3ccccc3)c12`, for which the growth was 103% in the test on OVCAR-5 ovarian; 107% with OVCAR-4 ovarian; 102% in the test with SK-OV-3 ovarian; 120% in the test on IGROV1 ovarian; 116% in the test with OVCAR-3 ovarian; 95.5% with HS 578T breast. Also, the growth is 105% in the test on NCI/ADR-RES ovarian; 107% in the test with T-47D breast; 87.9% in the test on BT-549 breast; 103% with MDA-MB-435 melanoma; 112% in the test on SW-620 colon; 96.1% in the test on MCF7 breast. For the same compound, the growth with HCT-116 colon was 95.5%; in the test with HCC-2998 colon, 103%; in the test on KM12 colon, 106%.

For the compound `Cc1c(C(N)=O)sc2c1c(=O)n(Cc1ccccc1)c1nnc(SCC(=O)Nc3ccc(Cl)cc3)n21`, the growth in the test on OVCAR-5 ovarian was 64.9%; in the test on OVCAR-4 ovarian it was -80.2% (active); in the test on SK-OV-3 ovarian it was 24.8%; with IGROV1 ovarian it was 23.1%; in the test on OVCAR-3 ovarian, -3.77% (active); in the test with HS 578T breast, 6.54% (active). The growth in the test with NCI/ADR-RES ovarian is 82.2%; with T-47D breast, -23.9% (active); with BT-549 breast, 67.7%; with MDA-MB-435 melanoma, 40.7%; in the test with SW-620 colon, 35.6%; in the test on MCF7 breast, 31.6%. Besides, the growth with HCT-116 colon was 2.83% (active); with HCC-2998 colon, 18.1%; in the test on KM12 colon it was 55.3%.

Regarding `O=C(NCCc1ccccc1)C1CCC(=O)N1Cc1ccc(Br)cc1` (stereo unspecified), the growth in the test on OVCAR-5 ovarian is 94.4%; in the test on OVCAR-4 ovarian, 111%; in the test with IGROV1 ovarian, 103%; in the test with OVCAR-3 ovarian, 116%; in the test with HS 578T breast it was 113%; in the test with NCI/ADR-RES ovarian it was 107%. Moreover, the growth is 106% in the test on T-47D breast; 107% in the test on BT-549 breast; 110% with MDA-MB-435 melanoma; 97.5% in the test with SW-620 colon; 102% in the test with MCF7 breast; 77.9% in the test on HCT-116 colon. For the same compound, the growth was 108% with HCC-2998 colon and 106% in the test on KM12 colon.
